# Compounds with a hit are over-represented: about 6.6% of the library has one in this group of screens.
# BoNT-A LC inh2 = BoNT A light chain protease inhibition; multiplex microsphere protease substrate cleavage, flow cytometry; inhibition, % at 10 µM; hit rate 0.17% among 360,000; AID 588499
# Mtb FBA inh = inhibitors of M. tuberculosis fructose-bisphosphate aldolase; purified M. tuberculosis FBA, fluorescence read-out; P9WQA3; inhibition, % at 1 µM; hit rate 2.3% among 360,000; in the data active means inhibition above about 27%
# Target sequence (P9WQA3 whole entry, looked up): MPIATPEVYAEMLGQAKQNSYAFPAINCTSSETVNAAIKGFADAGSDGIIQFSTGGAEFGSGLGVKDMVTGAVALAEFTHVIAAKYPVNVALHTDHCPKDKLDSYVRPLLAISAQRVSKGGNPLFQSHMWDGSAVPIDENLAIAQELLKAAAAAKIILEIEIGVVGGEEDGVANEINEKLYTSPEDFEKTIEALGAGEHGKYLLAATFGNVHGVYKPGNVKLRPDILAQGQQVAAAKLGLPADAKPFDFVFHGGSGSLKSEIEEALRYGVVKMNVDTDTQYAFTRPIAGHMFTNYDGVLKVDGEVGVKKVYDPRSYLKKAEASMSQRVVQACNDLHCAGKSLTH
# BoNT F protease = blocks Botulinum neurotoxin F light chain protease; Multiplex microsphere protease cleavage assay, flow cytometry; inhibition, % at 10 µM; hit rate 0.22% among 360,000; AID 588497; in the data active means inhibition above about 35%, passing the limit was not always enough; inconclusive means no clear call, values can overlap the other calls
# Anthrax LF prot = blocks Bacillus anthracis lethal factor protease. P15917. multiplex microsphere protease cleavage assay, LF. inhibition, % at 10 µM. hit rate 0.12% among 360,000. AID 588501
# Autofluor counter = flagged as autofluorescent in microsphere protease counterscreen; compound autofluorescence counterscreen, microsphere flow cytometry; active compounds read high; fluorescence intensity (concentration not given with the values); hit rate 3.1% among 360,000; AID 624483; in the data active means fluorescence intensity above about 16000; inconclusive means no clear call, values can overlap the other calls
# GDH-TPI inh = inhibits GDH-TPI coupling enzymes, artifact for Mtb FBA screen; GDH-TPI coupled enzyme counterscreen, NADH absorbance; hit rate 1.2% among 360,000; inhibition, % at 4.8 µM; in the data active means inhibition above about 30%
# Hits are given with their value; . = inactive; ? = inconclusive; / = no result given; + = active, no number. Unless noted, no stated cut-off is given here; in the data, active means inhibition above about 30%; inconclusive means no clear call, values can overlap the other calls; inactive means below that.
SMILES,BoNT-A LC inh2,Mtb FBA inh,BoNT F protease,Anthrax LF prot,Autofluor counter,GDH-TPI inh
CNC(=O)/C(C#N)=C/c1c(N2CCN(c3cccc(Cl)c3)CC2)nc2c(C)cccn2c1=O,.,.,.,.,.,.
O=c1[nH]c(C2CCCN(S(=O)(=O)c3ccccc3)C2)nc2c1nnn2Cc1ccccc1 (stereo unspecified),.,.,.,.,22466,.
Cc1cccnc1NC1(C(F)(F)F)N=C(c2ccccc2)NC1=O (stereo unspecified),.,.,.,.,20365,.
Brc1ccc(-c2csc(NNC3=NCCCCC3)n2)cc1,.,.,.,.,.,.
COc1ccc(C(=O)N(CC2CCCO2)C(C(=O)NCCC(C)C)c2ccc(C)cc2)cc1OC (stereo unspecified),.,.,.,.,.,.
COc1ccc(CCNc2c(C)c(C)nc3ncnn23)cc1,.,.,.,.,.,.
COC(=O)c1cc(S(=O)(=O)N(Cc2ccccc2)C(C)(C)C)c[nH]1,.,.,.,.,.,.
CC(=O)NS(=O)(=O)c1ccc(NC(=O)c2ccccc2F)cc1,.,.,.,.,23846,.
CCC(c1nnnn1-c1ccc2c(c1)OCCO2)N1CCN(CC)CC1 (stereo unspecified),.,/,.,.,.,/
CCCOc1ccccc1C1C(C(=O)OC)=CN(C(C)C)C=C1C(=O)OC,.,165,.,.,.,.
Cc1ccc(C)c(NC(=O)CSc2nnc(-c3ccco3)o2)c1,.,.,.,.,.,.
Cc1sc(-n2c(C)cc(/C=N/n3cnnc3)c2C)c(C#N)c1C,.,.,.,.,22786,.
COC(CNC(=O)c1ccc2c(c1)nc(C)n2-c1cccc(F)c1)OC,.,.,.,.,21945,.
O=C(O)/C=C/c1ccccc1Oc1ccccc1,.,.,.,.,.,.
COc1ccccc1/C=C/C(=O)OC(C)CN1CCOCC1 (stereo unspecified),.,.,.,.,21922,.
C[C@@H]1CN([C@@H](C)CO)C(=O)CCCn2nncc2CO[C@H]1CN(C)Cc1ccc2cccnc2c1,.,.,.,.,.,.
CCOC(=O)c1c(C)c(C)n(Cc2ccc(OC)c(OC)c2)c1C,.,.,.,.,.,.
N#Cc1nc(-c2cccc3ccccc23)oc1NCC1CCCO1 (stereo unspecified),.,+,?,.,.,.
CN1CCN(CCc2nc3cc(NC(=O)COc4ccccc4)ccc3n2C)CC1,.,.,.,.,.,.
COC(=O)c1ccc(S(=O)(=O)c2ccc(Cl)cc2)c(N)c1,.,115,.,.,.,.
O=C(O)CSCc1nc2scc(-c3ccccc3)c2c(=O)[nH]1,.,.,.,.,.,.
CCCc1cc(C(N)=O)c(NC(=O)C2CCCO2)s1 (stereo unspecified),.,.,.,.,.,.
CCc1ccc(/C=C2/C(=O)NC(=O)N2C(C)=O)cc1,.,.,.,.,.,40
CC(C)NC(=O)C1CCN(C2CCN(C(=O)c3scc4c3CCCC4)CC2)CC1,.,.,.,.,.,.
O=C(O)/C(=N/NC(=O)c1ccc(Cl)cc1)c1ccccc1,?,.,?,31,.,.
SMILES,BoNT-A LC inh2,Mtb FBA inh,BoNT F protease,Anthrax LF prot,Autofluor counter,GDH-TPI inh
O=C1/C(=C\c2cccs2)N=C(c2cccs2)N1Nc1ccccc1,68,.,40,50,.,.
Cc1cc(=O)oc2cc(OCC(=O)NC3(C#N)CCCCC3)c(Cl)cc12,.,.,.,.,.,.
CN(C)c1ccc(CC(=O)N2CCCCC2c2cc(C(=O)Nc3cccc4c3CCCC4)no2)cc1 (stereo unspecified),.,.,.,.,.,.
CC(C)Cn1c(SCC(=O)c2ccc(Cl)s2)nnc1-c1ccco1,.,.,.,.,22317,.
CC(=O)Oc1cccc(-c2nc3ccccc3c(=O)o2)c1,.,.,.,.,.,.
O=C(CCCN1C(=O)S/C(=C/C=C/c2ccccc2)C1=O)Nc1ccc(C(=O)O)cc1,.,.,.,.,.,.
Cc1c(CC(=O)O)c(=O)oc2cc3occ(-c4ccc(F)cc4)c3cc12,.,.,.,.,.,.
COc1ccc(N/C=C2\CCOC2=O)cc1,.,.,.,.,16257,56
CC(C)(C)NC(=O)c1cc2c(ccc3ccccc32)oc1=O,.,79.6,?,.,.,.
COc1ccc(F)cc1S(=O)(=O)Nc1cc2c3c(c1)CCN3C(=O)CC2,.,.,.,.,?,.
Nc1ccccc1N=Cc1ccc(-c2cccc(Cl)c2)o1,.,145.8,.,.,.,.
Cc1cc(Cl)c(S(=O)(=O)Nc2ccc3c(c2)OCO3)cc1OCC(=O)NC1CCCCC1,.,.,.,.,25458,.
O=C(Nc1nc2ccccc2s1)C1CCCN1S(=O)(=O)c1ccc(Cl)cc1 (stereo unspecified),?,.,.,.,22849,.
COc1cccc(CN2CC(C(=O)NCCc3ccc(C)s3)CCC2=O)c1 (stereo unspecified),/,.,/,/,/,.
O=C(Nc1ccn(Cc2ccccc2F)n1)c1ccc(COc2ccccc2Cl)cc1,.,.,.,.,19484,.
Cc1ccc(OCCN2CCC2(C)C(=O)Nc2ccc3c(c2)OCCO3)cc1 (stereo unspecified),.,.,.,.,.,.
O=C(O)CCC(=O)Nc1ccc(-c2nc3ccc(C(=O)c4ccccc4)cc3[nH]2)cc1,.,.,?,.,.,38
O=S(=O)(c1cccc(-c2nc3ccccc3s2)c1)N1CCCC1,.,.,.,.,23878,.
CC(C)(C)c1nc(CN2CCOCC2)cc(CN2CCOCC2)c1O,.,.,.,.,.,.
O=C(c1ccccc1Cc1ccccc1)N1CCN(S(=O)(=O)c2ccccc2Br)CC1,.,.,.,.,.,.
Cc1cc(C)c(OCCCCNCc2ccccc2)c(Cl)c1,?,.,.,.,21662,.
Cn1nc(C(=O)NCC(=O)Nc2ccc(F)c(F)c2)ccc1=O,.,.,.,.,.,.
Cc1cccc(-n2nnnc2SCC(=O)NCCN2C(=O)CSC2=O)c1,.,.,.,.,22931,.
O=C(O)c1cc2c(ccc3ccccc32)oc1=O,.,+,.,.,.,.
O=C(O)C1CCCN1S(=O)(=O)c1ccc(Cl)cc1 (stereo unspecified),.,.,.,.,.,.
COc1ccc(C2N(Cc3ccccc3)CC(=O)N2/N=C(\C)c2ccccc2)cc1 (stereo unspecified),.,.,.,.,.,.
CCC(=O)Nc1cccc(-c2nc3ccccc3o2)c1,.,.,?,.,.,.
COc1ccc(OC)c(C2Nc3ccccc3NC3=C2C(=O)CC(C)(C)C3)c1 (stereo unspecified),.,.,?,.,.,.
O=C(NCc1ccccc1Cl)c1ccc(CSc2nc3ccncc3[nH]2)cc1,.,150,.,.,.,.
Cc1cc(C)cc(C(=O)N2CCCCCC2)c1,.,.,.,.,23038,.
